Source: PubChem (National Center for Advancing Translational Sciences (NCATS))
Shown is part of a subset that was picked to be rich in hits.
LmPK inhibitor = inhibitors of Leishmania mexicana pyruvate kinase; 0.37% of 290,000 active; Potency, µM (highest dose often 57.5 µM), hits mostly inhibitors; purified LmPK, Kinase-Glo ATP luminescence, 1 h; active = well fitted curve in the direction sought with a large enough effect; inconclusive = small, poorly fitted or top-dose-only effect, or another doubt; inactive = no such curve, though single readings can be large; an effect the other way counts as inactive or inconclusive
Target sequence (Q27686 whole entry, looked up): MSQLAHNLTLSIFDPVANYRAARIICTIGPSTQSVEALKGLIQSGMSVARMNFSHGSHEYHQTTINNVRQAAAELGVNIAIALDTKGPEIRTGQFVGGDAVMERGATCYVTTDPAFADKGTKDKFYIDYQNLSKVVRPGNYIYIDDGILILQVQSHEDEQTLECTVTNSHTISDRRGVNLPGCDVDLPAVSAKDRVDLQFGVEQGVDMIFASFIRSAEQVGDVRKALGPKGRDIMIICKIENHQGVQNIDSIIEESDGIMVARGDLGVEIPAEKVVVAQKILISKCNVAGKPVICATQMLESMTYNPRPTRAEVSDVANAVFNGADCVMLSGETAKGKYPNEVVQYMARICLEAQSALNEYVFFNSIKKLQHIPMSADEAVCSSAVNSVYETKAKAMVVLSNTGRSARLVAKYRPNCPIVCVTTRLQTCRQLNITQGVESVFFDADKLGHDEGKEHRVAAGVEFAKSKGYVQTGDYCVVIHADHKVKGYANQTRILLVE
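In 50 mM imidazole pH 7.2 with 7 mM MgCl2, LmPK (0.1 nM) turned over PEP (0.5 mM) and ADP (0.1 mM) for 1 h at room temperature. Luciferase read-out of ATP.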
SARS PLP yeast = SARS-CoV PLP inhibition in yeast; S. cerevisiae expressing SARS-CoV PLpro, growth rescue; Potency, µM (doses to about 32.9 µM), hits mostly activators; 0.19% of 330,000 active; also: nearly all actives have a fitted effect of over 55% in size
NS1 function inh = influenza NS1 inhibition; Potency, µM (series often up to 46.1 µM); 0.4% of 270,000 active; AID 2326; also: actives are rising curves; nearly all actives have a fitted effect of over 50% in size
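Compounds were scored for reversing the slow growth caused by influenza A NS1 in S. cerevisiae, measured by optical density at 600 nm. Assay medium contained 2% galactose at pH 6.0; NS1-free yeast of the same strain were the positive control.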
TbPYK inhibitor = blocks Trypanosoma brucei pyruvate kinase; TbPYK enzyme, Kinase-Glo Plus ATP luminescence, 45 min; Potency, µM (highest dose often 76.8 µM), hits mostly inhibitors; 0.12% of 410,000 active; AID 624173; active = well fitted curve in the direction sought with a large enough effect; inconclusive = small, poorly fitted or top-dose-only effect, or another doubt; inactive = no such curve, though single readings can be large; an effect the other way counts as inactive or inconclusive; also: nearly all actives have a fitted effect of over 50% in size
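TbPYK + substrate in 50 mM TEA pH 7.2, 100 mM KCl, 10 mM MgCl2, 0.05% BSA, 0.01% Tween-20; cpd pinned; ADP 130 uM final; 45 min RT; Kinase-Glo Plus 10 min; luminescence endpoint.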
Cycloheximide cs = affects cycloheximide protein synthesis inhibition readout, counter-screen. cell reporter, cycloheximide protein synthesis inhibition counterscreen. max response, %. 12% of 300,000 active. AID 2314; in the data active = max response mostly above about 13%, no sharp cut-off; inactive = mostly below about 14%; also: read at 38.3 µM for the half of the compounds with a filed dose
Shiga toxin inh = inhibitors of Shiga toxin in Vero cells; Vero cells, Shiga toxin protein synthesis inhibition reporter; inhibition, % at 38.7 µM; 9.2% of 290,000 active; AID 2315; in the data active = inhibition mostly above about 28%, no sharp cut-off; inactive = mostly below about 43%
Of the large screens only hits and unclear results are named; the others gave an inactive call. Unless noted, calls follow the shape of the full dose curve.

CCOCCCNC(=O)c1ccc2c(c1)OCO2	Cycloheximide cs 23, Shiga toxin inh 58
Cc1ccc(C)c(OCC(=O)Nc2cc(C)on2)c1	Cycloheximide cs 22
Cc1ccccc1NC(=O)Cc1nc(COC(=O)Cc2c(F)cccc2Cl)cs1	none (no result: LmPK inhibitor, NS1 function inh, Cycloheximide cs, Shiga toxin inh)
O=C(Cn1cc2c(n1)CCCCC2)Nc1ccccc1Cl	Cycloheximide cs 12
COc1cc(O)cc(O)c1C(=O)/C=C/c1ccccc1	Cycloheximide cs 8.9
Cn1cc(C(=O)c2cccc(Cl)c2)cc1/C=N\O	Cycloheximide cs 33 (no result: NS1 function inh)
CC(=O)N1CCN(c2ccc(NC(=O)c3ccco3)cc2Cl)CC1	SARS PLP yeast inconclusive, Cycloheximide cs 17, Shiga toxin inh 43
CC(NC(=O)Nc1ccccc1C(F)(F)F)c1c(-n2cccc2)sc2c1CCCC2 (configuration not stated)	none (no result: LmPK inhibitor, SARS PLP yeast, NS1 function inh, Cycloheximide cs, Shiga toxin inh)
O=C(Nc1cccnc1Cl)c1cc(-c2ccco2)on1	Cycloheximide cs 41, Shiga toxin inh 83
CCOc1ccc2nc(/N=C/c3c(C)[nH]n(-c4ccccc4)c3=O)sc2c1	Cycloheximide cs 30, Shiga toxin inh 61
Cn1c(=O)c2c(nc(NC3CCCC3)n2C)n(C)c1=O	Cycloheximide cs 25
CSc1nsc(SCC(=O)Nc2ccc(OC(C)=O)cc2)n1	Cycloheximide cs 27
CC(Oc1ccc(C(=O)c2ccccc2)cc1)C(=O)N1CCOCC1 (configuration not stated)	none (no result: LmPK inhibitor, NS1 function inh, Cycloheximide cs, Shiga toxin inh)
COc1cc(CCN)c(OC)c(OC)c1	none (no result: LmPK inhibitor, SARS PLP yeast, TbPYK inhibitor, Cycloheximide cs, Shiga toxin inh)
Cc1c(Cc2ccccc2)[n+](=O)c2ccccc2n1[O-]	none (no result: LmPK inhibitor, SARS PLP yeast, NS1 function inh, Cycloheximide cs, Shiga toxin inh)
N=C1c2ccccc2CN1c1ccc(F)c([N+](=O)[O-])c1	none
CN(C)C(Cc1ccc(C#N)cc1)C(=O)c1ccccc1 (configuration not stated)	Cycloheximide cs 29
COc1ccc(N2CCN(CCCNC(=O)c3nnc(Cc4ccccc4Cl)o3)CC2)cc1	none (no result: LmPK inhibitor, SARS PLP yeast, NS1 function inh, Cycloheximide cs, Shiga toxin inh)
CCN1C(=O)/C(=C/C=C2\C=CN(CC)c3ccccc32)SC1=S	LmPK inhibitor 18µM, TbPYK inhibitor inconclusive
O=C(CN1CCOCC1)Nc1ccc2c(c1)OCCO2	Cycloheximide cs 16.1, Shiga toxin inh 49.9
Cc1ccccc1NS(=O)(=O)c1csc(C(N)=O)c1	none
CCC(=O)N1c2ccc(S(=O)(=O)NCc3ccccc3)cc2CC1C (configuration not stated)	Cycloheximide cs 36
CCCCNC(=O)C1(C)CCC(=O)N1C1CC1 (configuration not stated)	none (no result: LmPK inhibitor, SARS PLP yeast, NS1 function inh, Cycloheximide cs, Shiga toxin inh)
CN=C1N(C)C[C@@H]2[C@@H]3C(=O)N(C)C(=O)[C@@H]3[C@](Cc3ccccc3)(C(=O)OC)N12	none (no result: LmPK inhibitor, NS1 function inh, Cycloheximide cs, Shiga toxin inh)
O=C(NCCc1ccc(F)cc1)C(=O)Nc1cc2c3c(c1)CC(=O)N3CCC2	none (no result: LmPK inhibitor, NS1 function inh, Cycloheximide cs, Shiga toxin inh)
CCCCN1CN=C(Nc2nc3ccccc3o2)NC1	Cycloheximide cs 62, Shiga toxin inh 116
CC(C)c1ccc(/C=N/NC(=O)CCNC(=O)c2ccccc2)cc1	Cycloheximide cs 21, Shiga toxin inh 96
Cc1cccc(NC(=O)Cn2c(=O)n(Cc3ccc4c(c3)OCO4)c(=O)c3oc4ccccc4c32)c1C	none (no result: LmPK inhibitor, SARS PLP yeast, NS1 function inh, Cycloheximide cs, Shiga toxin inh)
CNC(=O)c1cc2c(s1)CCCCCC2	none
Cc1cccc(C(=O)Nc2ccc(N3CCN(S(C)(=O)=O)CC3)cc2)c1	Cycloheximide cs 21.8, Shiga toxin inh 73.3
C[C@@H](NC(=O)c1nc[nH]c1C(=O)N[C@@H](Cc1ccccc1)C(=O)OC(C)(C)C)c1ccccc1	NS1 function inh inconclusive
Cn1c(/C=N/c2nc3ccccc3[nH]2)nc2ccccc21	none
Cc1ccc(OCC(=O)Nc2ccc3c(c2)OCO3)cc1C	Cycloheximide cs 25, Shiga toxin inh 29
Clc1ccc(Oc2nnnn2-c2ccccc2)cc1	none
O=C(COC(=O)c1cc2ccccc2oc1=O)Nc1ccc(F)cc1F	Cycloheximide cs 52, Shiga toxin inh 118
Fc1cccc(Nc2cc(-n3cccn3)ncn2)c1	Cycloheximide cs 49, Shiga toxin inh 51
O=S1(=O)CC2N=C(N(Cc3c(F)cccc3Cl)c3ccccc3F)SC2C1 (configuration not stated)	none
Cc1cc(C)c(C#N)c(SCC(=O)Nc2ccc3c(c2)OCO3)n1	Cycloheximide cs 26, Shiga toxin inh 28
O=c1[nH]c2ccccc2nc1-c1ccccc1	Cycloheximide cs 26, Shiga toxin inh 50
NC1=NC(=O)C(Cc2ccc(OC(F)(F)F)cc2)S1 (configuration not stated)	none
CC(=O)Nc1cccc(NC(=O)CSc2nc(C)c(C)c(C)c2C#N)c1	TbPYK inhibitor inconclusive, Cycloheximide cs 11.2
CSc1nc(Nc2ccc(C)cc2C)cc(-c2ccccc2)n1	none (no result: LmPK inhibitor, SARS PLP yeast, NS1 function inh, Cycloheximide cs, Shiga toxin inh)
Cc1cc(C(=O)CSc2nnc(-c3ccco3)o2)c(C)n1Cc1ccco1	Cycloheximide cs 31, Shiga toxin inh 96
